Source: PubChem BioAssay
Only some compounds are listed: those with a hit (about 4% of all), similar ones and a draw of the others.
NR3A LBD binder = NR3A (human) ligand-binding domain modulation | 340,000 tested, 2.5% active | AID 1259313 | NR3A LBD differential scanning fluorimetry, Tm shift; 0% = protein alone, 100% = glycine-bound protein | Tm shift relative to glycine control, % at 25 µM;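 active means melting temperature shift of at least 10% of the positive control shift, at one fixed dose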
ADAM17 inh = inhibits human ADAM17; P78536; recombinant ADAM17, EDANS/DABCYL FRET peptide cleavage; inhibition, % at 6.95 µM; 370,000 tested, 0.83% active; AID 720648;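 active means inhibition above the mean of compounds lying between control limits plus 3 SD, set per campaign, cut at about 8.5% in these data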
FAS TE block = blocks the thioesterase domain of human fatty acid synthase. inhibition, % at 15 µM. AID 602261. P49327. recombinant FAS-TE, OMFH fluorogenic substrate, fluorescence endpoint. 360,000 tested, 0.67% active;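 active means compounds whose normalised, plate-corrected inhibition of enzyme fluorescence in the single-dose primary screen is 50% or more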
ADAM10 inh = inhibitors of human ADAM10; 370,000 tested, 0.62% active; recombinant ADAM10, EDANS/DABCYL FRET peptide cleavage, 3 h; inhibition, % at 7 µM; O14672;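 active means inhibition above a per-campaign cutoff equal to the mean of compounds falling between control-based bounds plus 3 SD, cut at about 20% in these data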
Target sequence (O14672 214-748 limits assumed): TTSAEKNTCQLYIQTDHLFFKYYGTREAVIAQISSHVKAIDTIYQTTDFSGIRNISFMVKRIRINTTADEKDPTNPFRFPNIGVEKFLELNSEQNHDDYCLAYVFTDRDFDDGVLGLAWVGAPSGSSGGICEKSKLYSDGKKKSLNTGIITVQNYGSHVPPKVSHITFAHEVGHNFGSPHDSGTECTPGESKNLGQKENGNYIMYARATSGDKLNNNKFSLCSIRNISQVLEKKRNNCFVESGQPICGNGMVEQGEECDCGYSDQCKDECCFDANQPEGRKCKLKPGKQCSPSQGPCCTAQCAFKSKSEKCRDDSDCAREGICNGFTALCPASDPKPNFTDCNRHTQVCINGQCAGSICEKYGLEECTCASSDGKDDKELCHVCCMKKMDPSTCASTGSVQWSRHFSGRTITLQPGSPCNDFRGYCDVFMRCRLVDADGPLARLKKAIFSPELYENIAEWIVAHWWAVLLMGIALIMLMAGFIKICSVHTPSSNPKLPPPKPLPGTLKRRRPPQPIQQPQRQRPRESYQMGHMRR
aDG glyco up = increases alpha dystroglycan glycosylation | Pro5-aDG cells, alpha-DG glycosylation AlphaScreen (IIH6); 0% Pro5, 100% B10-LARGE cell signal | activation, % at 10 µM | 360,000 tested, 0.22% active | AID 624168;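 active means activation of at least 8% versus controls, or a plate z-score of at least 8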;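 further: Pro5 are CHO cells carrying HIG-tagged alpha-DG that lacks glycosylation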
Numbers stand for hits; i = inactive; nt = no result shown.

SMILES	NR3A LBD binder	ADAM17 inh	FAS TE block	ADAM10 inh	aDG glyco up
COc1cc(C(=O)N/N=C/c2cccc(Oc3ccccc3)c2)ccc1O	11.2	i	i	i	i
Cc1cnc(C(=O)OC(C)C(=O)Nc2ccccc2-c2ccccc2)cn1 (configuration not stated)	i	i	i	i	i
O=C(N/N=C/c1c(Cl)cccc1Cl)C(=O)NC1CC1	10.3	i	i	i	i
CCc1c(O)nc(SCC(=O)Nc2ccc(Cl)cc2)n(-c2ccccc2)c1=O	nt	i	i	i	i
Cc1oncc1C(=O)Nc1cccc2ccccc12	i	i	i	i	i
Cc1ccc(O)c(-c2cc(-c3cccc(Br)c3)n[nH]2)c1	28.3	i	i	i	i
O=C(CCCN1C(=O)/C(=C\c2cccs2)SC1=S)Nc1cccnc1	13	i	i	i	i
Cc1ccc(N(CC(=O)Nc2cc(Cl)ccc2Oc2ccccc2)S(C)(=O)=O)cc1C	i	i	i	i	i
CSc1ccc(S(=O)(=O)Nc2ccc(S(=O)(=O)Nc3ccc(C)cc3)cc2)cc1	25	i	i	i	i
COC(=O)c1nn(-c2ccccc2)c(Cl)c1/C=N/O	i	i	i	i	i
O=C(C1=COCCO1)N(Cc1nnc(-c2ccccc2Cl)o1)C1CC1	i	i	i	i	i
CC(C)(C)[C@@H]1COC(=O)[C@@H](Cc2ccc(F)cc2)CC/C=C\C[C@@H](CC(=O)N(CCO)Cc2ccccc2)C(=O)N1	i	i	i	i	i
O=C(NC(Cc1c[nH]c2ccccc12)c1nnc2n1CCCCC2)c1ccccc1 (configuration not stated)	i	i	i	i	i
CCOC(=O)c1ccc(NC(=O)CCc2ccc(C)o2)cc1	i	i	i	i	i
CC(C)C(=O)Nc1nnc(SCC(=O)Nc2ccc3c(c2)OCO3)s1	36.5	i	i	i	i
Cc1cc(C(=O)COC(=O)CC(NC(N)=O)c2ccc(Cl)cc2)c(C)n1C (configuration not stated)	i	i	i	i	i
CCc1nc2ccc(C(=O)NCc3ccc4c(c3)OCO4)cn2c1N(C)CCC(C)C	nt	i	i	i	i
O=C(CC1S/C(=N/N=C/c2c[nH]c3ccc(OCc4ccccc4)cc23)NC1=O)Nc1ccccc1 (configuration not stated)	22.9	i	i	i	i
O=C1COC(c2ccccc2)C2CCCCN12 (configuration not stated)	16	i	i	i	i
CCc1ccc([C@@H]2CC=C(C(=O)O)[C@H](c3ccc(C(C)(C)C)cc3)N2S(=O)(=O)c2ccc(C)cc2)cc1	i	i	54.3	i	i
COc1ccc(C(=O)C[n+]2cccc3cc(C)ccc32)cc1	i	i	i	i	i
CC(C)(C)NC(=O)C(c1ccc(-c2ccccc2)cc1)N(C[C@H]1CC[C@@H]([C@@H]2CC[C@H](CO)O2)O1)C(=O)c1ccc(-c2ccccc2)cc1 (some centres not stated)	29.9	nt	i	nt	i
COc1cc(NC(=O)Nc2ccc3c(c2)OCO3)cc(OC)c1OC	26	i	i	i	i
Nc1ccc2nc(CCCCCCc3nc4ccc(N)cc4[nH]3)[nH]c2c1	i	i	i	i	i
O=C(Nc1ccc(Nc2ccccc2)cc1)c1ccc(Cl)cc1	32	i	i	i	i
SMILES	NR3A LBD binder	ADAM17 inh	FAS TE block	ADAM10 inh	aDG glyco up
COc1cc(NCCCn2ccc(NC(=O)OCc3ccccc3)nc2=O)cc(OC)c1OC	16.8	i	i	i	i
O=C(Nc1cccc(NC(=O)c2ccc(-c3ccc(Br)cc3)o2)c1)c1ccccc1	i	i	i	i	i
CCCCNc1nc(Nc2ccc(C)c(Cl)c2)c2cnn(C)c2n1	15	i	i	i	i
COc1ccc(NC(=O)Nc2nnc(-c3ccncc3)s2)cc1	11	i	i	i	i
O=C1C(Cl)=C(N2CCC(C(=O)O)CC2)C(=O)c2ccccc21	i	nt	i	nt	i
Cc1nc(C(=O)N2CCOCC2)sc1C1(C)CC(c2ccccc2)=NO1 (configuration not stated)	14	i	i	i	i
C[C@@H]1CN([C@@H](C)CO)C(=O)CCCn2nncc2CO[C@H]1CN(C)C(=O)CCC(F)(F)F	nt	i	i	i	i
COC(=O)/C=C1\SC(=NC(=O)c2cccc([N+](=O)[O-])c2)NC1=O	13.4	i	i	i	i
C(=N\Nc1nc(N2CCCCC2)nc(N2CCCCC2)n1)/c1c[nH]c2ccccc12	10.1	i	i	i	i
O=C1CCCC(=O)C1=C1SCCCS1	11	i	i	i	i
O=C(COc1ccc(Cl)cc1Cl)Nc1ccc(C(=O)Nc2ccccc2C(=O)O)cc1	15.9	i	i	i	i
Cc1ccc2c(c1)N(CCC(=O)NCc1ccccn1)C(=O)CO2	42	i	i	i	i
COc1ccccc1NC(=O)c1ccc(NS(=O)(=O)c2ccc(F)c(Cl)c2)cc1	11.3	i	i	i	i
COc1ccc(C(N)=O)c(OCC(=O)Nc2cc(C)on2)c1	14.7	i	i	i	i
CCc1nnc(NC(=O)c2ccc(-c3cccc(C(F)(F)F)c3)o2)s1	i	i	i	i	i
COc1ccc(CN(CCC(C)C)S(=O)(=O)c2ccccc2Br)cc1	i	i	i	i	i
N#CCC(=O)N/N=C/c1cn(Cc2ccccc2C#N)c2ccccc12	i	i	i	i	i
O=c1cc(CO)oc2ccccc12	i	i	i	i	i
Clc1ccc(CSc2cc3c(nn2)-c2ccccc2CC3)cc1Cl	i	i	i	i	i
COc1ccc(C)cc1Nc1ncnc2c1nnn2Cc1ccccc1Cl	nt	i	i	i	i
Nc1nc(-c2ccc(Cl)cc2)c(N=Nc2ccc(S(=O)(=O)N3CCOCC3)cc2)s1	17	i	i	i	i
O=C(NCCc1nc2ccccc2[nH]1)/C(=C/c1ccc(F)cc1)NC(=O)c1ccco1	i	i	i	i	i
CC1(C(=O)Nc2cccc(C(F)(F)F)c2)Cc2c(-c3cccc(C(F)(F)F)c3)ccnc2O1 (configuration not stated)	nt	i	i	i	i
COC(=O)C1CN(Cc2ccc(OC)cc2)CCS(=O)(=O)N1Cc1ccc(C)cc1 (configuration not stated)	nt	i	nt	i	nt
O=C(Nc1ccc2oc(-c3ccccc3)nc2c1)c1ccncc1	i	i	i	i	i
SMILES	NR3A LBD binder	ADAM17 inh	FAS TE block	ADAM10 inh	aDG glyco up
CCCc1ccc(OCC(=O)O)cc1	i	i	i	i	i
O=C(N/N=C/c1cccnc1)c1cccc(Cl)c1	i	i	i	i	i
O=C(Nc1ccc(N2CCOCC2)cc1)Nc1ccc(Cl)c(Cl)c1	33	i	i	i	i
CCOc1ccc(NC(=O)c2c[nH]n3c(=O)cc(C4CCN(C(=O)OC(C)(C)C)CC4)nc23)cc1	i	i	i	i	i
Oc1ccc(Br)cc1-c1cc(-c2ccccc2Cl)[nH]n1	23.4	i	i	i	i
Cc1ccc(-n2c(C)nnc2SC(C)C(=O)N2CCCC2)cc1 (configuration not stated)	i	i	i	i	i
